Experimental data reported in PubChem BioAssay AID1492 (National Center for Advancing Translational Sciences (NCATS), 2009).
Inconclusive results are not listed. Entries that show only a call come without a potency. The source made the active and inactive calls. The call rests on the fitted dose curve; in most records, active means well fitted inhibition curve with a large enough effect; inconclusive means small, poorly fitted or top-dose-only effect; inactive means flat fitted curve, though single readings scatter.

target: Muscarinic acetylcholine receptor M1 (Rattus norvegicus) (UniProt P08482); test: Counterscreen Concentration-Response Assay for Antagonists of the Neuropeptide S Receptor: Muscarinic Receptor Calcium Signal Transduction.; details: CHO-M1 cells, carbachol-induced calcium fluorescence, FDSS; series mostly up to 20.2 µM
Description: NIH Chemical Genomics Center [NCGC] NIH Molecular Libraries Probe Production centers Network [MLPCN] MLPCN Grant: X01-DA026210-01 Assay Submitter (PI): Heilig, Markus Alexander NCGC Assay Overview: Neuropeptide S receptor (NPSR), previously known as GPR154, is a recently de-orphanized G protein coupled receptor. Its endogenous ligand is the 20 amino acids peptide Neuropeptide S (NPS). […] NPS and its receptor are found in various tissues. Specifically they are highly expressed in brain areas that have been implicated in modulation of arousal, stress and anxiety. Central administration of NPS in mice produces an unusual profile of activity by inducing wakefulness and arousal, while at the same time suppressing anxiety. Therefore, NPSR may represent a novel drug target for the treatment of sleep and anxiety disorders. To identify NPSR antagonists, we developed a cell-based assay with transfected NPS receptor. NPS can stimulate the production of cAMP as well as release intracellular calcium in Chinese hamster ovary cells stably expressing NPS receptor. This change in intracellular calcium can be detected using a calcium indicator dye on a calcium imaging plate reader system (FDSS). To validate the specific action of compounds on the NPS receptor, a counterscreen was developed that tests compounds' antagonism of M1 muscarinic receptor stimulation by carbachol. The protein, gene and taxonomy linked to this assay refer to Rattus norvegicus, but Chinese Hamster ovary cells were actually used.
NCGC Assay Protocol Summary: A Chinese hamster ovary (CHO) cell line stably expressing muscarinic acetylcholine M1 receptor (CHO-M1) was obtained from ATCC and maintained in F-12 Kaighn's media (Invitrogen, Carlsbad, CA, 21127) supplemented with 10 % FBS, 100 units/ml penicillin, 100 ug/ml streptomycin and 250 ug/ml geneticin at 37C, 5% CO2 in a humidified atmosphere. Before the assay, aliquots of cells were frozen and stored at -135C. The assay was performed on a FDSS-7000 kinetic plate reader in 1536-well format. The maximums of kinetic fluorescence responses were converted into text files using the instrument's software data export utility. […] AC50 values were determined from concentration-response data modeled with the standard Hill equation. CHO-M1 1536-well FDSS assay protocol: (1) Frozen CHO-M1 cells were thaw, washed once with fresh media and resuspended in F-12 Kaighn's media supplemented with 10 % FBS, 100 units/ml penicillin and 100 ug/ml streptomycin. Cells were plated at 3 ul/well (1200 cells) to black, clear-bottom, tissue-culture treated 1536-well plates, and then cultured at 37C, 5 % CO2 for 16 to 30 hours. (2) Add 3 ul of calcium dye (from High Performance PBX Calcium Assay Kit, BD Biosciences). The calcium dye was prepared according to the manufactory's instruction. (3) Incubation at 37C, 5 % CO2 for 60 min. (4) Add 23 nl/well of compound in DMSO solution. The final titration for each compound was between 0.6 nM and 46 uM. (5) Load plates to FDSS-7000. The following steps were performed on FDSS-7000. (6) Record fluorescent background (Ex 480 nm, Em 520-560 nm) for 10 s. (7) Add 2 ul of stimulation reagent (1X HBSS buffer, 0.1% BSA, 60 nM carbachol). Record antagonist response (Ex 480 nm, Em 520-560 nm) for 180 s. Keywords: MLSMR, MLPCN, NIH Roadmap, qHTS, NCGC, NPS, Neuropeptide S Antagonists

| SMILES | Potency |
| --- | --- |
| O=C(N1CCOCC1)C1(c2ccc(Cl)cc2)CCCC1 | inactive |
| O=c1cc(CNCCCO)c2ccccc2[nH]1 | inactive |
| Nn1c(COc2ccccc2)nnc1SCc1cc(=O)[nH]c2ccccc12 | inactive |
| Cc1ccc(-c2nnn(CC(=O)Nc3ccccc3-c3ccccc3)n2)c(-n2cnnn2)c1 | inactive |
| CCc1ccc2oc(-c3cc(N)cc(C)c3O)nc2c1 | inactive |
| O=C1CC(NCc2ccncc2)C(=O)N1c1ccccc1 (stereo not given) | inactive |
| Nc1ccc(-c2nc3c(Cl)cc(N)cc3[nH]2)cc1 | inactive |
| O=C(/C(=C/c1ccc(Cl)cc1)c1nc2ccccc2[nH]1)c1cccs1 | 7.94 µM (active) |
| CC(=O)n1nc2nc(C)cc(C)c2c1N | inactive |
| CC1CCN(S(=O)(=O)c2ccc(C(=O)Nc3sccc3C(N)=O)cc2)CC1 | inactive |
| Cn1c(COc2ccccc2)nnc1SCc1cc(=O)[nH]c2ccccc12 | inactive |
| CN(C)c1ccc(N2CN=C3SCC(=O)N3C2)cc1 | inactive |
| O=C(O)CCCCCNc1nc(=S)[nH]c2ccccc12 | inactive |
| CC(=O)c1cc(NC(=O)c2ccccc2)c(=O)oc1/C=C/N(C)C | inactive |
| CN(Cc1cc(=O)[nH]c2ccccc12)C(=O)c1ccccc1 | inactive |
| CCOc1ccc(N2C(=O)CC(NCCc3ccncc3)C2=O)cc1 (stereo not given) | inactive |
| N#CC(C#N)=c1ccc2c(c1)NC1(CCCCC1)N=2 | inactive |
| O=C(O)c1cccc(Nc2ncnc3ccccc23)c1 | inactive |
| COc1ccc(N=C2S/C(=C\c3ccc(N4CCOCC4)o3)C(=O)N2CCc2c[nH]c3ccccc23)cc1 | 5.01 µM (active) |
| COc1ccc(-c2cc(N)n(S(=O)(=O)c3c(F)c(F)c(F)c(F)c3F)n2)cc1OC | 11.2 µM (active) |

| SMILES | Potency |
| --- | --- |
| CC1CCCc2sc3nc(N4CCN(CCO)CC4)n4ncnc4c3c21 (stereo not given) | inactive |
| Cc1cccc(-c2nnc(SCc3cc(=O)[nH]c4ccccc34)n2C)c1 | inactive |
| Brc1ccc(CSc2ncn[nH]2)cc1 | inactive |
| Cc1cccnc1NC(=O)c1c(O)c2cccc3c2n(c1=O)CCC3 | inactive |
| O=[N+]([O-])c1cc2c(cc1/C=N/n1c(-c3ccccc3)n[nH]c1=S)OCO2 | inactive |
| O=C(NCCCN1CCOCC1)c1cc2c(=O)[nH]c3ccccc3c2s1 | inactive |
| CCN(CC)S(=O)(=O)c1ccc2c(c1)nc(SC(C)C(N)=O)n2-c1ccc(OC)cc1 (stereo not given) | inactive |
| O=C(/C=C/c1ccco1)NC(=S)Nc1cccc(-c2nc3ccccc3o2)c1 | inactive |
| COc1ccc(N(CC(=O)Nc2cccc(SC)c2)S(C)(=O)=O)cc1Cl | inactive |
| O=C(COC(=O)c1ccccc1C(=O)c1ccc(Cl)c([N+](=O)[O-])c1)NC1CCCCCC1 | 4.47 µM (active) |
| C=CCNC(=O)/C(C#N)=C/c1cn(-c2ccccc2)nc1-c1ccc(OC)c([N+](=O)[O-])c1 | inactive |
| CCC(C)(C)NC(=O)Cc1ccc(C)cc1 | inactive |
| O=C(Nc1nccs1)C1CCCN1S(=O)(=O)c1ccc(Cl)cc1 (stereo not given) | inactive |
| C#CC(=O)N(c1cccc(OC)c1)C(C(=O)NC1CCCC1)c1cccs1 (stereo not given) | inactive |
| OC(C#Cc1ccccn1)c1cccs1 (stereo not given) | inactive |
| CCC(Sc1ccc2nnc(-c3cccnc3)n2n1)C(=O)O (stereo not given) | inactive |
| COc1ccc(/C=C2\CCCC3C2=NN(C(=O)c2ccco2)C3c2ccc(OC)c(OC)c2)cc1OC (stereo not given) | inactive |
| Cc1cc(OCC(=O)c2ccc(Br)cc2)ccc1N1C(=O)CCC1=O | inactive |
| CCn1cc(C(=O)NCC2CCCO2)c(=O)c2cc(S(=O)(=O)N3CCCCCC3)ccc21 (stereo not given) | inactive |
| Cc1ccc(-c2ccc(/C=C3\C(=O)ON=C3c3ccccc3)o2)c([N+](=O)[O-])c1 | 3.98 µM (active) |
